In the library only some 5.2% were active in any assay of this set; here they are far more common.
Tau fluor counter – Counterscreen qHTS for Inhibitors of Tau Fibril Formation, Fluorescence Polarization; tau K18 P301L Alexa594 fluorescence, heparin fibrillization; hit rate 0.93% among 280,000; Potency, µM (doses to about 57.7 µM); AID 1463, 2008; also: nearly all actives have a fitted effect of over 55% in size
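Human tau K18 P301L (15 uM unlabeled, 0.24 uM Alexa 594-labeled) in 100 mM sodium acetate pH 7 with 20 uM heparin, 6 hr at 37 C. ThT 30 uM added, 1 hr ambient; Alexa 594 FP and total fluorescence read at 555/632 nm.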
Tau fibril FP – qHTS for Inhibitors of Tau Fibril Formation, Fluorescence Polarization. Microtubule-associated protein tau (Homo sapiens), P10636. K18 P301L tau heparin fibrillization, Alexa594 FP, 6 h. Potency, µM (highest dose often 57.7 µM), actives largely listed as inhibitors. hit rate 0.39% among 280,000. AID 1468, 2008; also: nearly all actives have a fitted effect of over 55% in size
Target sequence (P10636 561-689 P618L limits assumed): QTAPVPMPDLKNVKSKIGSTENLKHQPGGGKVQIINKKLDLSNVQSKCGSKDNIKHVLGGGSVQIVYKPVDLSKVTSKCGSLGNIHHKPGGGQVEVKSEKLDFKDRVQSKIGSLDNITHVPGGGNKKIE
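Heparin (20 uM) drove fibril formation of recombinant tau K18 P301L, 15 uM unlabeled with 0.24 uM Alexa 594 label, for 6 hr at 37 C in 100 mM sodium acetate pH 7. Fluorescence polarization (555/632 nm) read 1 hr after 30 uM ThT.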
Sfp inh – qHTS Assay for Inhibitors of Bacillus subtilis Sfp phosphopantetheinyl transferase (PPTase). 4'-phosphopantetheinyl transferase ffp (Bacillus subtilis), Q9F4F7. Biochemical Sfp PPTase activity, qHTS. hit rate 3.5% among 310,000. Potency, µM, usual class: inhibitors. AID 1490, 2009;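 also: the enzyme is Sfp with the accession as filed and its product quenches rhodamine fluorescence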
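Sfp 15 nM + cpd, 15 min RT; start w/ rhodamine-CoA 5 uM, BHQ-2-YbbR 12.5 uM (final); 50 mM Hepes pH 7.6, 10 mM MgCl2, 0.01% NP-40, 0.01% BSA; read 525/598 nm at 0 and 30 min.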
Coupling enz – qHTS Assay for Inhibitors of Fructose-1,6-bisphosphate Aldolase from Giardia Lamblia: Coupling assay counterscreen; coupling enzyme system counterscreen, AmpLite Red fluorescence; hit rate 0.67% among 290,000; activity change, negative = inhibition, % at 58.2 µM, hits read low; in the data active = activity change below about -30%
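First, compound is pin-transferred into glyceraldehyde-3-phosphate coupling-enzyme reagent at 57.5 uM final and held 10 min at RT. Next, substrate, coupling system and AmpLite Red are added. After 20 min RT, fluorescence (525/598 nm) is read.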
Tau fibril ThT – qHTS for Inhibitors of Tau Fibril Formation, Thioflavin T Binding; Microtubule-associated protein tau (Homo sapiens), P10636; recombinant tau K18 P301L (four-repeat tau fragment), heparin-induced fibrillization, ThT fluorescence; Potency, µM (doses to about 57.4 µM), actives largely listed as inhibitors; hit rate 2.1% among 270,000; AID 1460, 2008; also: nearly all actives have a fitted effect of over 55% in size
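Tau K18 P301L fragment (15 uM unlabeled plus 0.24 uM Alexa 594-labeled) in 100 mM sodium acetate pH 7 with compound, fibrillization induced by 20 uM heparin for 6 hr at 37 C. Thioflavin T (30 uM) added, fluorescence read after 1 hr (ex 450, em 510 nm).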
Hits are given with their value; n = inactive; u = inconclusive; x = not tested or not shown; ! = not confirmed by another sample; [ ] = dose if it differs, or a comment. Unless noted, calls follow the shape of the dose curve; as a rule, active = well fitted curve in the direction sought with a large enough effect; inconclusive = small, poorly fitted or top-dose-only effect, or another doubt; inactive = no such curve, though single readings can be large; an effect the other way counts as inactive or inconclusive.

SMILES | Tau fluor counter | Tau fibril FP | Sfp inh | Coupling enz | Tau fibril ThT
COc1ccc(OCc2cc(C(=O)N(C)C3CCOCC3)no2)c2ccccc12 | x | x | n | -37 | x
Cc1cccc(NC(=O)CN2C(=O)S/C(=C\c3ccc(O)c([N+](=O)[O-])c3)C2=O)c1 | u | n | n | n | 6.3µM
O=C(O)CNC(=O)CC1S/C(=N/N=C2\CSC(=O)N2)NC1=O (stereo not drawn) | n | u | 3.98µM | n | u
Cc1c(C)n(CCc2ccccc2)c2ncnc(NN)c12 | x | x | n | n | x
CS(=O)(=O)NC(=O)CCC/C=C\C[C@H]1C(=O)C[C@@H](O)[C@@H]1/C=C/[C@@H](O)COc1ccccc1 | x | x | n | n | x
CCOC(=O)Cc1csc(NC(=O)c2csc(C)c2)n1 | n | n | n | n | n
Cc1cccc(-c2cc(=O)c3cc(Br)ccc3o2)c1 | n | n | 79µM | n | u
CC(=O)NC1=C(Nc2ccc(N(C)C)cc2)C(=O)c2ccccc2C1=O | x | x | n | n | x
CSc1oc(-c2ccco2)nc1S(=O)(=O)c1ccc(F)cc1 | n | n | 79µM | n | n
O=C1c2ccccc2C(=O)c2c(O)c(O)cc(O)c21 | 14µM[quencher] | u | n | n | 5µM
Cn1c(C(=O)Nc2cccc(Cl)c2)cc2c(=O)n(C)c3ccccc3c21 | n | n | x | x | n
O=C(CCl)Nc1nc(-c2ccco2)c(-c2ccco2)s1 | 12.6µM[quencher] | n | 44.7µM | n | u
CC(=O)N1CCN(C(=S)c2ccc(-c3ccc(Cl)cc3)o2)CC1 | n | n | 32µM | n | n
Cc1cc(N2CCN(C)CC2)nc2ccc(NC(=O)Nc3ccccc3Cl)cc12 | 14µM[quencher] | u | x | x | 14µM
Cc1ccc(C2=N/C(=C/N3CCOCC3)C(=O)O2)cc1 | n | n | n | n | n
CCOC(=O)c1cccc(NC(=O)N2Cc3ccccc3Oc3ncccc32)c1 | n | n | x | x | n
Cc1cccc2c1-c1sc(C(=O)Nc3ccccc3N3CCN(C)CC3)cc1CO2 | n | n | 35µM | n | x
Cn1cc(-c2nc3cnc(Oc4ccccc4)nc3n(Cc3cccs3)c2=O)c2ccccc21 | x | x | n | n | x
CC(=O)Nc1ccc(S(=O)(=O)NC2=C(N3CCN(Cc4ccccc4)CC3)C(=O)c3ccccc3C2=O)cc1 | 14.1µM[quencher] | n | n | -43.9 | 15.8µM
COc1ccccc1NC(=S)N/N=C1\CC(C)(C)Oc2ccc(O)cc21 | u | u | n | n | u
Cc1cccc(Nc2c(-c3cccs3)nc3nc(C)cc(C)n23)c1 | n | n | x | x | n
O=C(NCCn1cc(SCc2ccc(C(F)(F)F)cc2)c2ccccc21)c1cccs1 | 5.6µM[quencher] | n | x | x | u
Cc1ccc(-c2noc(-c3ccc(NC4CCCC4)c([N+](=O)[O-])c3)n2)cc1 | n | n | x | x | n
COc1ccc(/C=C/C(=O)Nc2ccc3nc4c(c(Nc5ccccc5OC)c3c2)CCCC4)cc1 | u | u | x | x | 10µM
CCOC(=O)c1sc(=S)n(C)c1NC(=O)c1ccccc1 | n | n | 14µM | n | n
SMILES | Tau fluor counter | Tau fibril FP | Sfp inh | Coupling enz | Tau fibril ThT
N=c1ccn2c(n1)OCC1C2O[C@@H](O)[C@H]1O (stereo partly drawn) | n | n | n | n | n
CCOC(=O)/C(C#N)=C1\SS/C(=C(/C#N)C(=O)OCC)S1 | n | 6.3µM | 10µM | n | 2.8µM
CCOC(=O)c1sc(=S)n(-c2ccccc2)c1NC(C)=O | n | n | n | n | n
COc1ccc(Cn2c(SCc3ccc(C(=O)NCc4cccs4)cc3)nc3cccnc32)cc1 | n | n | x | x | n
CCOC(=O)c1sc(=S)n(CC)c1NC(=O)c1ccccc1C | n | n | n | n | n
O=C1/C(=C/c2cccs2)SC(=S)N1c1cccc(O)c1 | 20µM[quencher] | n | n | n | 20µM
O=C(CSc1ccc2nnc(-c3cccc(F)c3)n2n1)NCc1ccco1 | n | n | n | n | n
COc1ccc(/C=N/Nc2ncnc(Cl)c2N)cc1OC | u | u | 31.6µM | n | u
C=CCSc1nc2sc3c(c2c(=O)n1CC=C)CCc1ccccc1-3 | n | n | 45µM | n | n
COc1ccc(NC(=O)CS(=O)(=O)c2cn(CC(=O)N3CCOCC3)c3ccccc23)cc1OC | x | x | 56µM | x | x
CCOc1ccc(C(=O)c2oc3ccccc3c2NC(=O)Cc2coc3cc(C)cc(C)c23)cc1 | n | n | x | x | n
CN(C)CCc1cc2c(c3c1ccc1ccccc13)OCO2 | u | n | n | -36! | u
Cc1c(-c2nsc(NC(=O)c3cccs3)n2)nnn1-c1ccc(Br)cc1 | n | n | x | x | u
COc1cc(O)c(C(=O)/C=C/c2ccc(OC)c(O)c2)c(OC)c1 | u | n | n | n | 3.2µM
O=C(c1ccc(F)cc1)N1CCC(c2nc(-c3ccc(S(=O)(=O)N4CCCC4)cc3)no2)CC1 | n | n | x | x | n
CC1=C(/C=C/C(C)=C/C=C/C(C)=C\C(=O)O)C(C)(C)CCC1 | n | n | n | n | n
O=C(N/N=C/c1cc(Cl)cc([N+](=O)[O-])c1O)C1CC1 | n | n | n | n | 16µM
O=C1S/C(=C\c2ccc(N3CCOCC3)o2)C(=O)N1Cc1ccc(F)cc1 | n | n | 2µM | -36 | n
COc1ccc(N=Nc2c(N)n[nH]c2N)cc1 | n | n | n | n | 14.1µM
COc1ccc(CCNC(=O)CSc2ccccc2)cc1OC | n | n | n | n | n
CCOC(=O)/C(C#N)=C1/C=Cc2ccccc2N1CC | n | n | n | n | n
COc1ccc(-c2cn[nH]c2-c2ccc(OCC(=O)NN)cc2O)cc1OC | x | x | n | n | x
CCCCN1CCC[C@H]1CNC(=O)c1cc(C#N)c2ccccc2c1OC | x | x | n | n | x
CCN1CCN(CCCOc2ccc(Cl)cc2Br)CC1 | n | n | 10µM | n | n
CC(=O)N1CCN(c2ccc(Nc3ncnc4c3oc3ccccc34)cc2)CC1 | u | n | n | n | 4.5µM
SMILES | Tau fluor counter | Tau fibril FP | Sfp inh | Coupling enz | Tau fibril ThT
CN1CCN(C(=S)c2ccc(-c3cccc([N+](=O)[O-])c3)o2)CC1 | u | n | n | n | u
Cc1ccc(-c2csc(NC(=S)NC(=O)c3ccco3)n2)cc1 | n | n | n | n | n
O=C(NCCc1ccc(Cl)cc1)Nc1ccc(Cl)cc1 | n | n | n | n | n
O=C1NC(=S)S/C1=C/c1ccc(N2CCOCC2)o1 | n | n | u | -51 | n
Cc1cc(=O)cc2oc3cc(N)c(-c4c(C)cc(O)cc4O)c(C)c3nc1-2 | u | 22µM | 50µM | -30 | 14µM
N#C/C(=C\c1ccc(N2CCOCC2)o1)c1nc2ccccc2[nH]1 | u | n | 32µM | -49 | 7.9µM
c1ccc(Cc2nn3c(C4COc5ccccc5O4)nnc3s2)cc1 (stereo not drawn) | n | n | 14µM | n | u
